# A number with no mark means an inactive call. Cut-off read from the data, not from the text of the source: active = IC50 below about 40 µM; inactive = the rest.
# Experiment: compound optical interference in time-resolved FRET – biochemical, fluorescence ratio, artefact control, SAR follow-up (AID 2496)
# Conditions: HTRF spectral interference counter-screen
smiles,measurement,value
O=C(c1ccc2nc(-c3ccco3)c(-c3ccco3)nc2c1)N1CCC2(CC1)OCCO2,IC50,> 50 µM

# Source: PubChem BioAssay AID2496 (Sanford-Burnham Center for Chemical Genomics, 2010)
